Inconclusive results are not listed. Active and inactive are the calls of the source. The call rests on the fitted dose curve; in most records, active means well fitted cell-killing curve with a large enough effect; inconclusive means small, poorly fitted or top-dose-only effect, or effect the other way; inactive means no such curve, though single readings can be large or run the other way. Numbered stars: 1 amine (or outer) side, 2 acyl side, 3 side chain; on linkers, the order of the positions; unused ones are H or OH. Bridge positions count the residues as written; N and C are the ends. Square brackets hold non-standard residues; d marks the D form. Peptide text beside a SMILES is read from it. I, II: the chains in the order shown. Actinocin(9to1) = Cc1c2oc3c(C)ccc(C(=O)[*:1])c3nc-2c(C(=O)[*:2])c(N)c1=O; NMeV = CN[CH](C(=O)O)C(C)C; Sar = CNCC(=O)O
Assay: Quantitative highthroughput screen to assess conditional lethalithy of SEM cells grown in Human Plasma-Like Medium with dialyzed fetal bovine serum (HPLM+ds) (AID 1963882); further: nearly all actives have a fitted effect of over 35% in size
Details: SEM B-ALL cells in HPLM+ds, CellTiter-Glo viability, 48 h; series mostly up to 45.8 µM; viability: at the top concentration
Text: Assay Provider: Jason Cantor Ph.D.
Department of Biochemistry
University of Wisconsin-Madison, Madison, WI, USA
Chemical screening studies have identified drug sensitivities across hundreds of cancer cell lines but most putative therapeutics fail to translate. Discovery and development of drug candidates in models that more accurately reflect nutrient levels in human blood is a major challenge. Here we performed high-throughput screens in conventional versus Human Plasma-Like Medium (HPLM) to identify compounds that were "missed" when screening using the artificial culture condition. Sets of conditional anticancer compounds spanned phases of clinical development and included non-oncology drugs were assessed. […] We also traced conditional phenotypes for several chemotherapeutics to availability of HPLM-specific metabolites and confirmed others for compounds whose reported targets are encoded by nonessential genes. Our findings establish generalizable strategies for exploiting conditional lethality in HPLM to reveal therapeutic candidates and mechanisms of action in cancer cells.
Described herein are the results of each viability screens against three cell lines: NOMO1 (an acute myeloid leukemia cell line); P12-Ichikawa (a T-cell acute lymphoblastic leukemia); and SEM (a B-cell ALL). Each assay was screened using 3 different cell culture media: homemade human plasma-Like medium with 10% dialyzed fetal bovine serum (HPLM+ds); RPMI1640 with 10% untreated FBS and 5mM glucose (RPMI+s); and RPMI1640 with 10% dialyzed fetal bovine serum and 5 mM glucose (RPMI+ds).
PROTOCOL TABLE (as described by Inglese J, Shamu CE and Guy RK. 2007)
SEQUENCE No. (e.g., 1, 2, 3, etc.); […] (e.g., Cells, Incubation, Reagent, etc.); VALUE and DESCRIPTION.
1; Cells; 5 uL; white, solid bottom 1536-well Greiner assay plate.
2; Compounds; 23 nL; Kalypsis pin tool (Wako USA) equipped with a 1536-well pin head to transfer to the assay plates.
3; Incubation; 48 hours; 37C incubation.
4; Reagent; 3 uL; CellTiter Glo (Promega).
5; Incubation; 5 min, room temperature
6; Detection; Luminescence, Viewlux PerkinElmer.
NOTES (numbers refer to Sequence numbers above)
1. Briefly, 5 ul of cell reagent was dispensed using a Multidrop Combi Dispenser. The NOMO1 and SEM cells were plated at 500 cells/well and the P12-Ichikawa line at 1000 cells/well.
2. After seeding the cells, 23 nL of MIPE 4.1 library compounds (in DMSO) were added to each plate using a Kalypsys 1536 Pintool dispenser. Bortezomib at final concentration of […] and DMSO were added to each plate as positive and negative controls respectively. For each screen, MIPE 4.1 compounds were added over an eleven-point concentration range […] in 3-fold dilutions.
3. Each plate was covered with a stainless steel gasketed lid to prevent evaporation and incubated for 48 hour at 37C, 95% relative humidity, and 5% CO2.
4-5. Three microliter CellTilter-GloTM luminescent substrate mix (Promega) reagent was added to the assay plate and incubated at room temperature for 5 min.
6. The luminescence signal was measured using a ViewLux (PerkinElmer) multiplate reader with a 2 second exposure time per plate. Data for each compound were normalized as percent viability such that measurements for DMSO and the empty well controls in each plate were defined as 100% and 0%, respectively.
Potency means the concentration at half of the fitted maximal effect.

Compound | viability | Potency
Cc1cc2c(s1)Nc1ccccc1N=C2N1CCN(C)CC1 | 96.6% (inactive) | –
O=C1NC(=O)C(=Cc2ccc(-c3ccc(F)cc3)o2)S1 | 94.7% (inactive) | –
CCOC(=O)C(C)(C)Oc1ccc(Cl)cc1 | 93.6% (inactive) | –
COc1cc(N2CCC(N(C)C)CC2)ccc1Nc1ncc(Cl)c(Nc2ccccc2P(C)(C)=O)n1 | – | 467 nM (active)
CCNC(=O)Nc1ccc(Oc2ncnc(N)c2C=NOC)cc1Cl | – | 1050 nM (active)
CC(=O)Oc1cc2c(s1)CCN(C(C(=O)C1CC1)c1ccccc1F)C2 (stereo not given) | – | 18700 nM (active)
COc1ncc(-c2ccc3c(Nc4cc(Oc5cc(F)cc(F)c5)cc(C(=O)O)c4)c(S(=O)(=O)NC4CC4)cnc3c2)c(OC)n1 | 93.2% (inactive) | –
COc1cc2c(Oc3ccc4[nH]c(C)cc4c3F)ncnc2cc1OCCCN1CCCC1 | – | 9350 nM (active)
C[C@H]1c2cccc(O)c2C(O)=C2C(=O)[C@]3(O)C(O)=C(C(N)=O)C(=O)[C@@H](N(C)C)[C@@H]3[C@@H](O)[C@@H]21 | 86.8% (inactive) | –
COc1cccc2cc(-c3nc(C4CCC(C(=O)O)CC4)n4ncnc(N)c34)[nH]c12 (stereo not given) | – | 590 nM (active)
O=C(CCCN1CCC(O)(c2ccc(Cl)cc2)CC1)c1ccc(F)cc1 | 95.4% (inactive) | –
CCCc1nc2c(C)cc(-c3nc4ccccc4n3C)cc2n1Cc1ccc(-c2ccccc2C(=O)O)cc1 | 111% (inactive) | –
NC(=O)c1cccc(-c2cccc(OC(=O)NC3CCCCC3)c2)c1 | 76.9% (inactive) | –
Cc1nc2c([nH]1)CCN(C(=O)c1ccc(NC(=O)c3ccccc3-c3ccccc3)cc1)c1ccccc1-2 | 100% (inactive) | –
C[C@@H]1[C@H](C)CC[C@]2(C(=O)O)CC[C@]3(C)C(=CC[C@@H]4[C@@]5(C)CC[C@H](O)C(C)(C)[C@H]5CC[C@]43C)[C@@H]12 | 103% [at 92.2 µM] (inactive) | –
Cc1c2oc3c(C)ccc(C(=O)NC4C(=O)NC(C(C)C)C(=O)N5CCCC5C(=O)N(C)CC(=O)N(C)C(C(C)C)C(=O)OC4C)c3nc-2c(C(=O)NC2C(=O)NC(C(C)C)C(=O)N3CCCC3C(=O)N(C)CC(=O)N(C)C(C(C)C)C(=O)OC2C)c(N)c1=O (stereo not given) (I: TVP[Sar][NMeV] / II: TVP[Sar][NMeV]; ester I:1-I:C, II:1-II:C; linker I:N-II:N via Actinocin(9to1); configuration not given here) | 1.45% (inactive) | –
CC[C@H]1OC(=O)[C@H](C)C(=O)[C@H](C)[C@@H](O[C@H]2O[C@H](C)C[C@H](N(C)C)[C@@H]2O)[C@](C)(OC)C[C@@H](C)C(=O)[C@H](C)[C@H]2N(CCCCn3cnc(-c4cccnc4)c3)C(=O)O[C@]12C | 86.2% (inactive) | –
Clc1ccc(C(Cn2ccnc2)OCc2c(Cl)cccc2Cl)c(Cl)c1 (stereo not given) | 96.9% (inactive) | –
C=C1C(=O)O[C@H]2[C@@H]1CCC(C)=CCC[C@@]1(C)O[C@@H]21 | – | 1320 nM (active)
NC(=O)c1cnccn1 | 95.8% (inactive) | –

Compound | viability | Potency
COc1cccc(-c2cc(=O)c3ccccc3o2)c1N | 116% (inactive) | –
O=C(C=Cc1ccc(CN(CCO)CCc2c[nH]c3ccccc23)cc1)NO | – | 264 nM (active)
Cc1cn([C@H]2C[C@H](N=[N+]=[N-])[C@@H](CO)O2)c(=O)[nH]c1=O | 88.8% (inactive) | –
O=C1c2c(O)cccc2[C@@H]([C@@H]2O[C@H](CO)[C@@H](O)[C@H](O)[C@H]2O)c2cc(CO)cc(O)c21 | 99% (inactive) | –
C[C@@]12C(=O)OC(=O)[C@@]1(C)C1CCC2O1 | – | 8330 nM (active)
CC(C)(O)Cn1c(NC(=O)c2ccc(-c3cn[nH]c3)s2)nc2cc(CN3CCOCC3)ccc21 | – | 105 nM (active)
Cn1cc(C[C@@H](N)C(=O)O)c2ccccc21 | 77.9% [at 23.2 µM] (inactive) | –
CCOc1ccc(Cc2cc([C@@H]3O[C@H](CO)[C@@H](O)[C@H](O)[C@@H]3O)ccc2Cl)cc1 | 96.1% (inactive) | –
COC(=O)C1=C(C)NC(C)=C(C(=O)OCCN2CCN(C(c3ccccc3)c3ccccc3)CC2)C1c1cccc([N+](=O)[O-])c1 (stereo not given) | 90% (inactive) | –
C=C1CCC2[C@](C)(CO)C(O)CC[C@]2(C)C1CC=C1C(=O)OCC1O (stereo not given in full) | 90.2% [at 92.2 µM] (inactive) | –
O=c1[nH]c(-c2ccc(C(F)(F)F)cc2)nc2c1CSCC2 | 91.7% (inactive) | –
NCCc1cnc[nH]1 | 99.9% (inactive) | –
C[C@@H]1[C@H](O)[C@@H](C)C=CC=CC=CC=CC=CC=CC=C[C@H](O[C@@H]2O[C@H](C)[C@H](O)[C@H](N)[C@@H]2O)C[C@@H]2O[C@](O)(C[C@@H](O)C[C@@H](O)[C@H](O)CC[C@@H](O)C[C@@H](O)CC(=O)O[C@H]1C)C[C@H](O)[C@@H]2C(=O)O | 108% (inactive) | –
Nc1cc(C(Cl)=C(Cl)Cl)c(S(N)(=O)=O)cc1S(N)(=O)=O | – | 7430 nM (active)
COc1cc(C)c(C=CC(C)=CC=CC(C)=CC(=O)O)c(C)c1C | 95% (inactive) | –
CC(C)c1cnn2c(NCc3ccccc3)cc(N[C@@H](CO)[C@H](O)CO)nc12 | – | 743 nM (active)
O=C(N[C@H](CO)[C@H](O)c1ccc([N+](=O)[O-])cc1)C(Cl)Cl | 91.9% (inactive) | –
COc1cc([C@@H]2c3cc4c(cc3[C@H](O)[C@H]3COC(=O)[C@@H]23)OCO4)cc(OC)c1OC | – | 296 nM (active)
COc1ccc(-c2coc3cc(O)ccc3c2=O)cc1 | 124% (inactive) | –
CCC(C)(Oc1ccc(C2(c3ccc(OC(C)(CC)C(=O)O)cc3)CCCCC2)cc1)C(=O)O (stereo not given) | 80.1% (inactive) | –

Reference: PubChem BioAssay (NCATS)
